The values that follow come from ChEMBL document CHEMBL4513216, “Probing the Open Global Health Chemical Diversity Library for Multistage-Active Starting Points for Next-Generation Antimalarials” (ACS Infect Dis, 2020).

About 8,600 (12%) of roughly 69,000 compounds showed an effect of 50% or more. The full list was thinned out, with strong results kept by preference.

In the experiment the test system is Plasmodium berghei. The experiment is described as follows: Screen against P. berghei liver stage (PbLuc), transformed with Luciferase, at 10uM. Particulars: tested at 10 uM. The format is functional, HepG2.
In the case of `Cc1ccc(CN2CCc3nnc(CN4CCCC4=O)n3CC2)o1`, the INHIBITION was 3.81%.
As to `CCCN(Cc1cnn(C)c1)S(=O)(=O)c1cccc(F)c1C#N`, the INHIBITION is on record as -43.6%.
On to `CC(C)(C(N)=O)N1CCN(C(=O)c2ccn(-c3cccc(Cl)c3)n2)CC1`, for which the INHIBITION is recorded as -14.6%.
Regarding `CS(=O)(=O)c1ccc(NCc2ccc(F)cc2)cn1`, the INHIBITION is on record as -32.7%.
For the compound `CN(Cc1ccc([S+](C)[O-])cc1)c1ccc(Cl)cn1` (stereo not drawn), the INHIBITION is given as 33%.
On to `Oc1cc(CNCCCN2CCCC2)nc2ccc(F)cc12`, for which the INHIBITION is given as 62.8%.
In the case of `Cc1nc(N2CCCC2)ncc1-c1cc(O)n2ncnc2n1`, the INHIBITION is reported as 16.8%.
For `NCC1CN(C(=O)c2cccc(-n3cccn3)c2)CCO1` (stereo not drawn), the INHIBITION came to 40.5%.
Regarding `COCC(O)CNC(=O)Nc1c(F)cc(F)cc1-c1ccccc1` (stereo not drawn), the INHIBITION was 1.19%.
For `COc1ccc(-c2noc(C(N)CCSC)n2)cc1OC` (stereo not drawn), the INHIBITION is recorded as 46.6%.
Regarding `NCc1ccc(Oc2ccc(F)c(F)c2)cc1C(F)(F)F`, the INHIBITION is on record as 26.1%.
With `c1cc(CN2CCCn3cnc(COCC4CC4)c3C2)ccn1`, the INHIBITION came to 18.5%.
On to `CCc1cc(NC2CCC(O)CC2)n2nc(C)c(C)c2n1` (stereo not drawn), for which the INHIBITION amounted to 25.1%.
Regarding `COCCNC(=O)Cn1cc(OCc2ccc(F)cc2)c(=O)cc1CO`, the INHIBITION was 26.9%.
With `CSc1ccc(NS(=O)(=O)c2cnn(C)c2)cn1`, the INHIBITION is 1.81%.
As to `CCc1nnc2n1CCN(C(=O)c1cnn(C)c1C1CC1)C2`, the INHIBITION came to 53.9%.
In the case of `CCCn1cnnc1CNC1CCCC1`, the INHIBITION is 9.91%.
Consider `CS(=O)(=O)c1ccc(CNC(=O)Nc2cn[nH]c2)cc1`, for which the INHIBITION is on record as -21.7%.
For the compound `CCN(C)[C@H]1CN(C(=O)c2cccc(N3CCS(=O)(=O)CC3)c2)C[C@@H]1O`, the INHIBITION is recorded as 8.74%.
On to `COc1cccc(CNc2cc(C)nc(-c3ccncc3)n2)c1OC`, for which the INHIBITION was 85.2%.
As for `Cc1cccc(NC(=O)c2cncc(C3CCNCC3)n2)n1`, the INHIBITION is on record as 15.5%.
To `COCCN1CCOCC12CCN(Cc1ccn(C)n1)CC2` belongs 34.6%; to `Cn1ccc(C(=O)N2C[C@@H]3CCN(c4cccnc4)C[C@@H]3C2)n1`, 32.1%; to `Cc1cnc(CN2CCN(c3ccc4nncn4n3)C(C)C2)cn1` (stereo not drawn), 23.7%.
As to `O=C1[C@@H]2CC[C@@H](CN(C3CSCCSC3)C2)N1Cc1cscn1`, the INHIBITION is on record as -14.9%.
On to `Cc1ccc(CN2CCC[C@]3(C(=O)O)CN(C)C[C@@H]3C2)s1`, for which the INHIBITION turned out to be 6.79%.
On to `Cc1ccc(NC(=O)N2CCC3(CCC(C(=O)N(C)C)O3)CC2)cc1` (stereo not drawn), for which the INHIBITION is listed as 46.6%.
Regarding `CCCn1nc2c(cc1=O)CN(c1ncnc3sccc13)CC2`, the INHIBITION is 96.2%.
`COC(=O)CCC(=O)N1CCc2nc(C(=O)N3CCOCC3)sc2CC1`: the INHIBITION came to -4.99%.
To `CNC(=O)[C@@H]1[C@@H](OC(=O)Nc2ccccc2)C(=O)N(C)C12CCNCC2` belongs 35.8%; to `CC(NC(=O)NCCCc1n[nH]c(N)c1C#N)c1ccccc1` (stereo not drawn), 31%.
`COCCN(Cc1sccc1C)C(=O)c1c(O)cccc1F`: the INHIBITION is -15.6%.
Take `O=C(NCCc1cc2nc(-c3ccncc3)ccn2n1)C1CCOCC1`: the INHIBITION is reported as 17.14%.
As for `CCCNC(=O)Cn1cc(OC)c(=O)cc1CSc1nc(C)cc(C)n1`, the INHIBITION was determined as -3.83%.
On to `Cn1ncc2c1C(COCC1CC1)CN(Cc1ccc(F)cc1)C2` (stereo not drawn), for which the INHIBITION is -5.69%.
Consider `O=C(C1CCOC1)N1C[C@H]2CN(c3ccccc3)C(=O)[C@H]2C1` (stereo partly drawn), for which the INHIBITION turned out to be 52.6%.
Consider `CN1C(=O)CC(c2cnn(C)c2)C12CCN(C(=O)c1cccn1C)CC2` (stereo not drawn), for which the INHIBITION was found to be 26.4%.
To `CC(=O)N1CCc2cc(C(=O)O)c(-c3ccsc3)nc2CC1` belongs 11.3%.
To `OCC(CO)Nc1nc(C(F)F)nc2ccccc12` belongs 51.9%; to `Cc1csc(CN2CCC[C@]3(C[C@@H](OCC4CC4)CO3)C2)n1`, 35.6%.
`CCOC(=O)C1(O)CCN(C(=O)Nc2ccc(CC)cc2)CC1`: the INHIBITION was -62.8%.
On to `N#Cc1ccnc(N2CCN(C3CCOC3=O)CC2)c1` (stereo not drawn), for which the INHIBITION worked out at -33.1%.
On to `O=C1[C@H]2CN(c3cnccn3)C[C@H]2CN1CC1CC1`, for which the INHIBITION is listed as 51.2%.
The figure for `CCNc1c(NC(=O)NCCOC)c(=O)oc2ccccc12` is 69.9%.
The figure for `COCC1CN(C(=O)c2ccnnc2)Cc2c1cnn2C` (stereo not drawn) is 48.3%.
For the compound `O=c1c2c[nH]c(N3CCCCC3)nc-2cn1-c1ccc2c(c1)OCO2`, the INHIBITION stood at -22.9%.
Turning to `CS(=O)(=O)N1CCC(C(=O)NCCCn2cc(Cl)cn2)CC1`, the INHIBITION was determined as 40.3%.
As for `CCCn1nccc1-c1nccnc1CC1CCN(C(C)=O)C1` (stereo not drawn), the INHIBITION came to 7.19%.
For the compound `COc1cccc(CCCNC(=O)N2CCC(O)(C(F)(F)F)C2)c1` (stereo not drawn), the INHIBITION worked out at 41.4%.
The figure for `CC(C)NC(=O)NC[C@H]1OC[C@@H](NCc2ccccc2F)[C@@H]1O` is 58.5%; for `CC[C@@H](C)[C@H](NC(=O)Cn1ccc2c(Cl)cccc21)C(=O)O` it is -19.7%.
To `Cn1ccc(C(=O)N2C[C@H]3CCC[C@@]3(COCc3cccnc3)C2)n1` belongs 3.69%; to `Cc1nc(C2CCCN2CC(=O)NCCOc2ccccc2)no1` (stereo not drawn), 50.4%.
